Screening results as filed in PubChem BioAssay.
Compounds with a hit are over-represented: about 10% of the library has one in this group of screens.
NS1 inh = qHTS Assay for Inhibitors of Influenza NS1 Protein Function; Potency, µM (highest dose often 46.1 µM), for inactives: top-dose activity, positive = more growth; 0.4% of 270,000 active; AID 2326, 2010; calls by dose curve; note: potency is the fitted concentration of half-maximal effect; actives are rising curves; nearly all actives have a fitted effect of over 50% in size
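A cell-based growth assay was used: compounds that relieve NS1-induced slow growth of budding yeast raise OD600. Assay medium was yeast nitrogen base with ammonium sulphate and -URA supplement, pH 6.0, with 2% galactose.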
Pf growth 48h = Primary qHTS for delayed death inhibitors of the malarial parasite plastid, 48 hour incubation; P. falciparum luciferase growth in erythrocytes, 48 h; Potency, µM (highest dose often 28.7 µM), for inactives: at the top dose activity change, negative = inhibition, hits mostly inhibitors; 5.9% of 310,000 active; AID 504832, 2011; note: potency is the fitted concentration of half-maximal effect; % is set by controls: 0 for no effect and ±100 for the full control effect
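First compound was added to culture medium, then infected red cells at 0.1% parasitemia and 2% hematocrit (final). After incubation at 37 C under 5% CO2, luciferase detection reagent was dispensed and light output recorded.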
SARS PLpro yeast-1 = qHTS of Yeast-based Assay for SARS-CoV PLP | S. cerevisiae expressing SARS-CoV PLpro, growth rescue | Potency, µM (doses to about 32.9 µM), for inactives: at the top dose activity, positive = growth rescue, most hits filed as activators | 0.19% of 330,000 active; calls by dose curve; note: potency is the fitted concentration of half-maximal effect; 0% is about no effect; nearly all actives have a fitted effect of over 55% in size
Pf growth 96h = Primary qHTS for delayed death inhibitors of the malarial parasite plastid, 96 hour incubation. P. falciparum luciferase reporter growth, 96 h. Potency, µM (top dose mostly 28.7 µM), for inactives: top-dose activity change, negative = inhibition, actives largely listed as inhibitors. 6.9% of 320,000 active; note: potency is the fitted concentration of half-maximal effect; % is set by controls: 0 for no effect and ±100 for the full control effect
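Readout is luminescence from an integrated firefly luciferase in P. falciparum. Red cells, 2% hematocrit and 0.05% parasitemia final, were cultured with compound through two parasite generations (96 hours) at 37 C, 5% CO2.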
SARS PLpro yeast-2 = qHTS of Yeast-based Assay for SARS-CoV PLP: Hit Validation; shares compounds with SARS PLpro yeast-1; 19% of 1,000 active; AID 652038, 2013; yeast expressing SARS-CoV PLpro, growth phenotype rescue; calls only; call rule not given here
Starred values were filed as active, the others as inactive; i = inactive; ? = inconclusive; · = no result shown; + = active, no number. Unless noted, calls come from the whole dose curve; as a rule, active = well fitted inhibition curve with a large enough effect; inconclusive = small, poorly fitted or top-dose-only effect, or another doubt; inactive = no such curve, though single readings can be large or run the other way.

SMILES | NS1 inh | Pf growth 48h | SARS PLpro yeast-1 | Pf growth 96h | SARS PLpro yeast-2
COc1ccc(NC(=O)C(=O)NNC(=O)c2cccs2)c(OC)c1 | 6% | 13% | ? | 91% | i
Cc1ccc(CNC(=O)c2cc(-c3ccccc3C)nn2CC2CC(c3cccnc3)=NO2)cc1 (configuration not stated) | · | · | -8% | · | ·
COc1ccc(C(=O)N2CCN(Cc3cc(OC)c(O)c(OC)c3)CC2)cc1OC | ? | -5% | 20µM* | -9% | i
CSc1ccc(C(=O)N2CCC(n3nccc3NC(=O)C3CC3)CC2)cc1 | 7% | -9% | -4% | 8% | ·
COc1ccccc1C(=O)Nc1cccc2c1CCCC2 | -11% | -10% | ? | ? | i
CCn1c(-c2ccccc2Cl)nn(CC(=O)NCCc2ccccc2)c1=S | -3% | -26% | 8% | ? | ·
CCOC(=O)N1CCN(S(=O)(=O)c2ccc(C(=O)NNc3nc4cc(C)cc(C)c4s3)cc2)CC1 | ? | ? | 7.9µM* | ? | ?
Cc1[nH]n(-c2cccc3ccccc23)c(=O)c1/C=N/NC(=O)c1cccc([N+](=O)[O-])c1 | ? | ? | ? | 47% | +
CC1CN(C(=O)Cn2c(C(F)(F)F)nc3ccccc32)CC(C)O1 (configuration not stated) | 0% | · | ? | -6% | i
CCC(C(=O)NCc1cccs1)n1nc(C)n2c(cc3occc32)c1=O (configuration not stated) | 24% | 55% | · | 27% | ·
COCCC1CCCCN1C(=O)c1cc(COc2ccc(-n3cncn3)cc2)on1 (configuration not stated) | -4% | 11% | ? | ? | i
COc1ccc(N(C(=O)c2ccco2)C(C(=O)NC2CCCC2)c2cc(OC)c(OC)c(OC)c2)cc1 (configuration not stated) | 9% | ? | -1% | ? | ·
COc1ccc(CN(C)C(=O)Cn2ccc(N)nc2=O)cc1OC | · | 27% | -9% | ? | ·
Cc1c(NC(=O)COC(=O)c2cccn2C)c(=O)n(-c2ccccc2)n1C | · | · | 17% | · | ·
Cc1[nH]n(-c2ccccc2)c(=O)c1/C=N\NC(=O)C1COc2ccccc2O1 (configuration not stated) | -10% | ? | 10µM* | ? | i
CC(=O)Nc1ccc(NC(=O)Cc2sc(C)nc2-c2ccc(C)cc2)cc1 | 7% | -22% | ? | ? | i
CC(=O)Nc1cccc(-c2nnc(-c3ccccc3)o2)c1 | -27% | 28% | ? | · | ?
Cn1c(C(=O)N2CCCC2)cc2c(=O)n(C)c3ccccc3c21 | -3% | · | 12% | -21% | ·
CC(=O)c1cn(CCOc2ccc(F)cc2)c2ccccc12 | -40% | ? | -1% | ? | ·
Cc1ccc(N2CC(C(=O)OCC(=O)Nc3ccccc3C)CC2=O)cc1 (configuration not stated) | · | 16% | ? | -5% | ?
CC(=O)Oc1ccc(C(=O)[C@H]2[C@H]3C(=O)N(c4ccc5ccccc5c4)C(=O)[C@H]3[C@@H]3C=CC=NN32)cc1 | 21% | 26% | 3.2µM* | 219% | i
CCOc1ccc(CCNC(=O)c2ccc(CS(=O)Cc3ccc(Cl)cc3)o2)cc1 (configuration not stated) | 9% | 3% | ? | ? | i
Fc1ccc(NC(=S)N2CCn3cccc3C2c2cccnc2)cc1 (configuration not stated) | · | ? | -3% | -16% | ·
CCCCCCO | · | 35% | 11µM* | 33% | i
Cc1ccc2c(CSc3nnc4ccccn34)cc(=O)oc2c1C | 16% | 34% | 3.5µM* | -12% | i
SMILES | NS1 inh | Pf growth 48h | SARS PLpro yeast-1 | Pf growth 96h | SARS PLpro yeast-2
O=C(Nc1ccccc1O)c1cc(S(=O)(=O)N2CCOCC2)ccc1Cl | -7% | -8% | -1% | ? | ·
COC(=O)Nc1ccc(S(=O)(=O)Nc2ccc(O)cc2)cc1 | 11% | ? | ? | 45% | i
COc1cc(NC(=O)c2cccc([N+](=O)[O-])c2C)ccc1NC(=O)c1ccco1 | 19% | 24% | 2.8µM* | 0% | i
CCOc1ccc(C(C)=O)cc1CSC(=N)N | 2% | 8% | 0% | -23% | ·
O=C(COC(=O)CCS(=O)(=O)c1ccccc1)NC(=O)c1ccc(OC(F)F)cc1 | · | -3% | -4% | 10% | ·
CCN(CC)CCN(C(=O)c1ccc(C(=O)c2ccccc2)cc1)c1nc2cc3c(cc2s1)OCO3 | -51% | -4% | -1% | 4% | ·
Cc1ccc(N(CC(=O)NC2CCCCC2)C(=O)CNC(=O)c2ccco2)cc1F | 0% | -21% | 0% | 9% | ·
Cc1cccc(C2NC(c3cccc(C)c3)C([N+](=O)[O-])C(C)(C)C2[N+](=O)[O-])c1 (configuration not stated) | 18% | ? | ? | ? | i
O=C(c1c(F)cccc1F)N1CCN=C1SCc1ccccc1 | -44% | -9% | 0% | -2% | ·
CCc1ccc(/C=C2\Oc3c(ccc(O)c3CN3CCN(CCO)CC3)C2=O)cc1 | 13% | ? | 0% | ? | ·
COc1cc(/C=N/n2c(C)nc3ccccc3c2=O)cc(OC)c1O | 6% | -11% | 0% | 15% | ·
Cc1ccc(-n2c(O)c(/C=N/NC(=O)C3COc4ccccc4O3)c3ccccc3c2=O)cc1 (configuration not stated) | ? | -2% | ? | 22% | ?
Cc1ccc(-c2nc3ccccn3c2NC(=O)c2ccco2)cc1 | -7% | -8% | ? | ? | i
CCCCCN(C(=O)NC(=O)Nc1ccccc1C)S(=O)(=O)c1ccccc1 | -10% | 43% | ? | 5% | i
O=C(N/N=C/c1cccnc1)c1cccc(Cl)c1 | -1% | 28% | -3% | 26% | ·
CC(NC(=O)C(C)N1c2cccc3cccc(c23)S1(=O)=O)c1ccccc1 (configuration not stated) | -57% | 19% | -3% | 139% | ·
O=C(NC1CC2CCCC(C1)N2C(=O)Nc1ccccc1)C1CC1 (configuration not stated) | 2% | 5% | -2% | 5% | ·
CSCCC(=O)N1CCC(n2nccc2NC(=O)c2ccc3c(c2)OCO3)CC1 | -7% | 25% | -8% | 40% | ·
COc1cccc(-c2c(NC(=O)c3ccco3)oc3ccccc3c2=O)c1 | -16% | 12% | ? | 40% | i
O=C(N/N=C/c1c(O)n(-c2ccccc2Cl)c(=O)c2ccccc12)C1COc2ccccc2O1 (configuration not stated) | 3.5µM* | 4% | 11µM* | ? | +
O=C(Nc1ccc2c(c1)OCO2)c1c[nH]c(=O)n(-c2ccc(F)cc2)c1=O | 3% | ? | -6% | ? | ·
COc1ccc(OCC(=O)Sc2ccc(C)cc2)cc1 | -51% | 13% | 2.8µM* | ? | i
Cc1ccc(N=C2C(=S)N(c3ccc(C)cc3)C(=N)N2/N=C/c2ccc(Cl)cc2)cc1 | 6% | -23% | 11µM* | ? | +
CCOc1cc(CNCCSc2nnnn2C)cc(Br)c1OCc1ccc(F)cc1 | -3% | ? | ? | 10µM* | i
CC(/C=C/c1ccccc1)=N/NC(=O)c1cccc(Br)c1 | -2% | ? | -3% | ? | ·
COc1cccc(NC(=O)C2(S(=O)(=O)c3ccc(Cl)cc3)CC2)c1 | 2% | -2% | 1% | 5% | ·
CCCCNc1nc(Nc2ccc(C)c(Cl)c2)c2cnn(C)c2n1 | 20% | ? | -3% | 55% | ·
COc1cc(C(=O)NCCc2ccc(S(N)(=O)=O)cc2)ccc1OCc1c(C)noc1C | · | ? | -1% | ? | ·
Cc1ccccc1NC(=O)/C(=C\c1cccs1)NC(=O)c1ccco1 | -3% | -20% | ? | 4% | i
